The supplement of paper PMC11732987, “Enantioselective OTUD7B fragment discovery through chemoproteomics screening and high-throughput optimisation” (Communications Chemistry, 2025)

Key:
Assay in all cases: log2 ratio of Biotin-Ahx-Ub-VS probe labelling (fragment/DMSO); higher = less target engagement (more negative = stronger competition), active = hit call of the paper (q ≤ 0.05, log2 ratio ≤ -1)
Conditions in all cases: compound concentration: 200 uM; treatment time: 3 h
USP42 = molecular target: T1, USP42 (UniProt Q9H9J4)
T1 sequence (whole entry): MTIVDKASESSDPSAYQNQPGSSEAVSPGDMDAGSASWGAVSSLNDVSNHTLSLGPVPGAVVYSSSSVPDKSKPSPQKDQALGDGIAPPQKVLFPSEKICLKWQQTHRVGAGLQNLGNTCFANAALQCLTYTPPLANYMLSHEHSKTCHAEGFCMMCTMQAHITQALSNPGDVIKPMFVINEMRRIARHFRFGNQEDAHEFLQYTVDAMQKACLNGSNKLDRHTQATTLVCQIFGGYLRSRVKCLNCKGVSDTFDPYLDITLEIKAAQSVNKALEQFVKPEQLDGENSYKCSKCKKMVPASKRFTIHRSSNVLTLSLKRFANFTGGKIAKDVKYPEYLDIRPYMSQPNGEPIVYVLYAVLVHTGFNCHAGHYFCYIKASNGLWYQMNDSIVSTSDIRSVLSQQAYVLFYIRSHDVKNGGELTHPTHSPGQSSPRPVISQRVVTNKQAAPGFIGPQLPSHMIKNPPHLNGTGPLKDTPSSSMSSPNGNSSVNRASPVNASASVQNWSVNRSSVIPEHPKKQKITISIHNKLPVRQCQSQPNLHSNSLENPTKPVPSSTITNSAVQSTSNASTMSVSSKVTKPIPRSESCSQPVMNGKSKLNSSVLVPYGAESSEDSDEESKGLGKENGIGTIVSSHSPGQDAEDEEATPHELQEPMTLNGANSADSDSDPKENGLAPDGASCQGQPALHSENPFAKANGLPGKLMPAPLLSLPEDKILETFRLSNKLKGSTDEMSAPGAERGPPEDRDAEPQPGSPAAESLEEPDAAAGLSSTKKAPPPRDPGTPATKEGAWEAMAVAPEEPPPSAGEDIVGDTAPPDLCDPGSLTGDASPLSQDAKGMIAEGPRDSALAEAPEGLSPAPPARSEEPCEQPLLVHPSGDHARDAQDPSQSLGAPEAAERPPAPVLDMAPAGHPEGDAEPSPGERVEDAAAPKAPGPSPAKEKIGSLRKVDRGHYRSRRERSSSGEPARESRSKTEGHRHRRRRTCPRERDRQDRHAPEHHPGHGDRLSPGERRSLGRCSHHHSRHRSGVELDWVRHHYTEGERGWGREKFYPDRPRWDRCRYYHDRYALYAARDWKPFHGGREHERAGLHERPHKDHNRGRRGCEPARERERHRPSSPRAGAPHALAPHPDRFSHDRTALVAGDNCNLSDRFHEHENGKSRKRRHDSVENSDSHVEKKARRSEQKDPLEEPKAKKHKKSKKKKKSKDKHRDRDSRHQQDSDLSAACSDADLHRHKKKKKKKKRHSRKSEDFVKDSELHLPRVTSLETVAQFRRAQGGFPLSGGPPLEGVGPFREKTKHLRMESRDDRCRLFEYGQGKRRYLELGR
Summary of the method: (§1)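 In triplicate, 495 µg of HEK293T lysate per sample was incubated with fragment at 200 µM or vehicle for 3 h. Biotin-Ahx-Ub-VS was then added to 0.5 µM final for 1 h, and labelled DUBs were captured with NeutrAvidin, digested with LysC and trypsin, and measured by diaPASEF LC-MS/MS. Data are average log2 fragment/vehicle ratios by unpaired t-test from global-median-normalised Spectronaut label-free quantities, restricted to proteins with ≥2 unique peptides.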

USP46 = USP46 (UniProt P62068)
Summary of the method: as §1

USP47 = molecular target: T2, USP47 (UniProt Q96K76)
T2 sequence (whole entry): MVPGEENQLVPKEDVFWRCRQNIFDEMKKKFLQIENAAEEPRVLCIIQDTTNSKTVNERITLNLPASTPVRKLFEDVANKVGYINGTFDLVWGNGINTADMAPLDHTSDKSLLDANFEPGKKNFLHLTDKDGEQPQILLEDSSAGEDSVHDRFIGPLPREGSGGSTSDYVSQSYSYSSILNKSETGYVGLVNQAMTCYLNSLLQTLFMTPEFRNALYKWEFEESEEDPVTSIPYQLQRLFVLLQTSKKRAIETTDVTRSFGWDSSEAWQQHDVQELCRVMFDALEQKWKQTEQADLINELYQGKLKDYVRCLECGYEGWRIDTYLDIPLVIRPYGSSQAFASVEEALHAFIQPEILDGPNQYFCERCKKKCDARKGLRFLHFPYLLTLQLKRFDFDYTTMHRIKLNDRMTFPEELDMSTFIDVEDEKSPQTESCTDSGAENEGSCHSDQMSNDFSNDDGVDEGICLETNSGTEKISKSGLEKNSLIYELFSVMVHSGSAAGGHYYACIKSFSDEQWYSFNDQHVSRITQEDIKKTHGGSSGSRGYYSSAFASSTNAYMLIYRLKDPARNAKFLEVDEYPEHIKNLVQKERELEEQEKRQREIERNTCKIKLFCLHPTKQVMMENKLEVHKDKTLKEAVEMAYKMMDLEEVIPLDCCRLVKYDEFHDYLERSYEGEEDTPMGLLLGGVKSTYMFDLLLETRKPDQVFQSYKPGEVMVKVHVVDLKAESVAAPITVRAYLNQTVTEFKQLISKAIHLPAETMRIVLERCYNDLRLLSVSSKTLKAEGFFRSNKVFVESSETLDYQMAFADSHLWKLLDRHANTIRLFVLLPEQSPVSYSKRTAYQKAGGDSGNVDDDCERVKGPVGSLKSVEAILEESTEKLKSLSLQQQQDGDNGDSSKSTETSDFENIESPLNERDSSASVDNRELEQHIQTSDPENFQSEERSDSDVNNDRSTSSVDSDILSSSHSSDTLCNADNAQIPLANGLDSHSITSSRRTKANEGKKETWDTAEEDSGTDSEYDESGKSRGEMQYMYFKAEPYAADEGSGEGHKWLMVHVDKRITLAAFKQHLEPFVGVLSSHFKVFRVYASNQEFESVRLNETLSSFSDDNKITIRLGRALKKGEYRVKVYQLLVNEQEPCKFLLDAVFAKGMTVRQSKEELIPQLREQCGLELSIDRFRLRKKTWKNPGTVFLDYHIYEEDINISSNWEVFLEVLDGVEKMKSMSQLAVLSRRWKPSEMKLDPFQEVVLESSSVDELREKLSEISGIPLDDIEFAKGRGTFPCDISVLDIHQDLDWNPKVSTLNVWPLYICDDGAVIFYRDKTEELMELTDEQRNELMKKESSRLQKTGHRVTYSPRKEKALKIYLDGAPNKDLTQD
Summary of the method: as §1

USP48 = molecular target: T3, USP48 (UniProt Q86UV5)
T3 sequence (whole entry): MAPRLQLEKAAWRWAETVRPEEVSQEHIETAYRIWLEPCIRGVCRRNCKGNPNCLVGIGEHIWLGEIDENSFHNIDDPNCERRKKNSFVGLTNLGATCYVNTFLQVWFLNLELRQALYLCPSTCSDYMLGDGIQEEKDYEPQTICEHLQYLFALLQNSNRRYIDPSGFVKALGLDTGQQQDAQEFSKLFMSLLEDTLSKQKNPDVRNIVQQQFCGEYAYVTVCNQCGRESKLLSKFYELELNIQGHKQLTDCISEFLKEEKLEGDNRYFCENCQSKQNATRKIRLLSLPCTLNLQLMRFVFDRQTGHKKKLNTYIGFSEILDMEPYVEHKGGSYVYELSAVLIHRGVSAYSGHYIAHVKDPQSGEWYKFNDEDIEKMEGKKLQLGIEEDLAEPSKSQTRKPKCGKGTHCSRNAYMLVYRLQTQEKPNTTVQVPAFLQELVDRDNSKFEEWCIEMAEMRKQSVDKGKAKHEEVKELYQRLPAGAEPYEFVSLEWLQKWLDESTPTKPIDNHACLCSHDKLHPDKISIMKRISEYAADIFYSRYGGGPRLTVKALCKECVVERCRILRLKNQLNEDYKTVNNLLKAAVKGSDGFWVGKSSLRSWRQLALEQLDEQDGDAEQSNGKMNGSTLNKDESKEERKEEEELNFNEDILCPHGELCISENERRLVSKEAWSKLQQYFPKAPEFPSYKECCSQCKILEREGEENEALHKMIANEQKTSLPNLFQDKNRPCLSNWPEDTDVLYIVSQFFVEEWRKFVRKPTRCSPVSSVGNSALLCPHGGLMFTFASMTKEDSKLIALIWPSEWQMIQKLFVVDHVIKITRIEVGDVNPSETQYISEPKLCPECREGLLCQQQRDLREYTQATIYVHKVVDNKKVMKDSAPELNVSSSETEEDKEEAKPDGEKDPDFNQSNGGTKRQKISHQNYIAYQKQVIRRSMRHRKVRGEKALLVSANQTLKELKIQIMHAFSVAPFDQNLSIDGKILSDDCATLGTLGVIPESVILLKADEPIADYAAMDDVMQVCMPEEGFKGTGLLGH
Summary of the method: as §1

USP5 = molecular target: T4, USP5 (UniProt P45974)
T4 sequence (whole entry): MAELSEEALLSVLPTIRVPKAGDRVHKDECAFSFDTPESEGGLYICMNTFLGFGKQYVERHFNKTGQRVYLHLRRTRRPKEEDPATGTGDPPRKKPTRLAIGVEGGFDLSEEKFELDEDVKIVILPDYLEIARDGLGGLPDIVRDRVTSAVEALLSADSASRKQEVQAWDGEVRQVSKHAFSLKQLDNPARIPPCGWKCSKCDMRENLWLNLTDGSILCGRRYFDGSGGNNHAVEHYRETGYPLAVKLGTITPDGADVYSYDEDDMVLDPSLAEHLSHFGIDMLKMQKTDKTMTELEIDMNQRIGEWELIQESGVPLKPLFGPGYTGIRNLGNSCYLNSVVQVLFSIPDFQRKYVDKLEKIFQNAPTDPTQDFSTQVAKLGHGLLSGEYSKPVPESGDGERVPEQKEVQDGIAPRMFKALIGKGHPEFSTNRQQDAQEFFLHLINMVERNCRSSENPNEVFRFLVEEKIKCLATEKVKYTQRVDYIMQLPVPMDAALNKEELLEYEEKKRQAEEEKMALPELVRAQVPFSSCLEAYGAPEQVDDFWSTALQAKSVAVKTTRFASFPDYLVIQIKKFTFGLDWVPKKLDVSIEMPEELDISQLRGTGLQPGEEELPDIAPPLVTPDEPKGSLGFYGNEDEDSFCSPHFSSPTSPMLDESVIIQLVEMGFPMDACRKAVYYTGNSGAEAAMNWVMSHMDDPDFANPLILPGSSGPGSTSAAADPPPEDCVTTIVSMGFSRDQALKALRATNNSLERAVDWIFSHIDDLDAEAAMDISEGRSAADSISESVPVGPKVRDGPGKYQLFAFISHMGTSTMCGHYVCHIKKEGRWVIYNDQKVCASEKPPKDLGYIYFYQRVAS
Summary of the method: as §1

USP54 = USP54 (UniProt Q70EL1)
Summary of the method: as §1

USP7 = USP7 (UniProt Q93009)
Summary of the method: as §1

USP8 = molecular target: T5, USP8 (UniProt P40818)
T5 sequence (whole entry): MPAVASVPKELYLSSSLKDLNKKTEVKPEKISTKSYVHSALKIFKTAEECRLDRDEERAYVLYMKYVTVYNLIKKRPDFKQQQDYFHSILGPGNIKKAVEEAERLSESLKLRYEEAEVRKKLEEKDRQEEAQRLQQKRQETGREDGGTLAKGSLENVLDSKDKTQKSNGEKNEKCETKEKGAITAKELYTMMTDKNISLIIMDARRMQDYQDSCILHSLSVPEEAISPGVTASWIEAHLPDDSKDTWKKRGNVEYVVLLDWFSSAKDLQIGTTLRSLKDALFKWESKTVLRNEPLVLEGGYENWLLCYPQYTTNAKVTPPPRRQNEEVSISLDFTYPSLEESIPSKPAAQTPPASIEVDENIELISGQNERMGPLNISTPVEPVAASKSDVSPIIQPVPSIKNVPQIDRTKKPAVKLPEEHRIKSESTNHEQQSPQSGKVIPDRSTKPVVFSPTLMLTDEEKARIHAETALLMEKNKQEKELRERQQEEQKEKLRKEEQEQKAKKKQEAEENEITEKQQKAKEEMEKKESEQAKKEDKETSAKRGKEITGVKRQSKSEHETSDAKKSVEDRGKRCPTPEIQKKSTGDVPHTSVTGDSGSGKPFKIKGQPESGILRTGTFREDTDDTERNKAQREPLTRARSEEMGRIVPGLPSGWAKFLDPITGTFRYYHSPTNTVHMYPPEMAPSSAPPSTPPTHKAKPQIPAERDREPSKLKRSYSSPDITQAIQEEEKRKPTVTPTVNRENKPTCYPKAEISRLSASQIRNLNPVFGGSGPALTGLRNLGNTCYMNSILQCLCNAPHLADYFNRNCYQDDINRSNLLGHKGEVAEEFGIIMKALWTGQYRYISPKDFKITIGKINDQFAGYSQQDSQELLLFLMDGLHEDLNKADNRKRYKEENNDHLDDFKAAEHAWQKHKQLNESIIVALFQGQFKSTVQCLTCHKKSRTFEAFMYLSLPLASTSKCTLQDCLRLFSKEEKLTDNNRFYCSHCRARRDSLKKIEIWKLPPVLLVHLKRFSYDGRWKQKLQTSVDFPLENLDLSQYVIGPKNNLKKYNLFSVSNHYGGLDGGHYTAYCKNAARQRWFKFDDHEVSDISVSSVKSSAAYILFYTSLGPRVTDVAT
Summary of the method: as §1

Measured: log2 ratio of Biotin-Ahx-Ub-VS probe labelling

Chain of USP7 (Q93009 whole entry, looked up): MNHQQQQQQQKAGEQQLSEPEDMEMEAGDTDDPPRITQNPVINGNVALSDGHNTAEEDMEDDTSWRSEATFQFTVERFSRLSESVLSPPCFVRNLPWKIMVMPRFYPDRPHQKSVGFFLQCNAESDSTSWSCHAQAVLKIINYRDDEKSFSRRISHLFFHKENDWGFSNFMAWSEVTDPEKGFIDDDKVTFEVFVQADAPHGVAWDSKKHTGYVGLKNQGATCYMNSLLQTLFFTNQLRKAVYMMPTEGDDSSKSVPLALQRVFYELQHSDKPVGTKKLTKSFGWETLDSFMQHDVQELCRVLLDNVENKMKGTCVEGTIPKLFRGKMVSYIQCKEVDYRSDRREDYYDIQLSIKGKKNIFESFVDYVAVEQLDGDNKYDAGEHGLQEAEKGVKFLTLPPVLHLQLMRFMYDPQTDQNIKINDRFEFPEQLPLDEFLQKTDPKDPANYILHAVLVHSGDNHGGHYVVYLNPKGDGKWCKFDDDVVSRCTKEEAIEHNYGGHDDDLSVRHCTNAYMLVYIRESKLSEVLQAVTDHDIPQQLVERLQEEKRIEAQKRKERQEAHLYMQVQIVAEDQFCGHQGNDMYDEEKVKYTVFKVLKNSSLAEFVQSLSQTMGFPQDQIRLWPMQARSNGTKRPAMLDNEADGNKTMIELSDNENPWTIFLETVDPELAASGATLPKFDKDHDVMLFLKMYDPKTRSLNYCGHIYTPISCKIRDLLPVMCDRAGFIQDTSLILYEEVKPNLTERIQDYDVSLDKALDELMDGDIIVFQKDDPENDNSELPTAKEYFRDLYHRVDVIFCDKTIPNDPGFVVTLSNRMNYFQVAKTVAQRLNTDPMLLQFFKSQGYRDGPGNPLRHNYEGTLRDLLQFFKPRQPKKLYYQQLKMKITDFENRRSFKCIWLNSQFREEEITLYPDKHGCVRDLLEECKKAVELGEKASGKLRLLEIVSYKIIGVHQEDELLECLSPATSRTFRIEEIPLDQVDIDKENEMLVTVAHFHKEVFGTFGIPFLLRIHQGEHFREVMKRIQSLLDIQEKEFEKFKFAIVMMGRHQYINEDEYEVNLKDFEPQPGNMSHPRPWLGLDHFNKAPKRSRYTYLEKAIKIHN
Chain of USP54 (Q70EL1 whole entry): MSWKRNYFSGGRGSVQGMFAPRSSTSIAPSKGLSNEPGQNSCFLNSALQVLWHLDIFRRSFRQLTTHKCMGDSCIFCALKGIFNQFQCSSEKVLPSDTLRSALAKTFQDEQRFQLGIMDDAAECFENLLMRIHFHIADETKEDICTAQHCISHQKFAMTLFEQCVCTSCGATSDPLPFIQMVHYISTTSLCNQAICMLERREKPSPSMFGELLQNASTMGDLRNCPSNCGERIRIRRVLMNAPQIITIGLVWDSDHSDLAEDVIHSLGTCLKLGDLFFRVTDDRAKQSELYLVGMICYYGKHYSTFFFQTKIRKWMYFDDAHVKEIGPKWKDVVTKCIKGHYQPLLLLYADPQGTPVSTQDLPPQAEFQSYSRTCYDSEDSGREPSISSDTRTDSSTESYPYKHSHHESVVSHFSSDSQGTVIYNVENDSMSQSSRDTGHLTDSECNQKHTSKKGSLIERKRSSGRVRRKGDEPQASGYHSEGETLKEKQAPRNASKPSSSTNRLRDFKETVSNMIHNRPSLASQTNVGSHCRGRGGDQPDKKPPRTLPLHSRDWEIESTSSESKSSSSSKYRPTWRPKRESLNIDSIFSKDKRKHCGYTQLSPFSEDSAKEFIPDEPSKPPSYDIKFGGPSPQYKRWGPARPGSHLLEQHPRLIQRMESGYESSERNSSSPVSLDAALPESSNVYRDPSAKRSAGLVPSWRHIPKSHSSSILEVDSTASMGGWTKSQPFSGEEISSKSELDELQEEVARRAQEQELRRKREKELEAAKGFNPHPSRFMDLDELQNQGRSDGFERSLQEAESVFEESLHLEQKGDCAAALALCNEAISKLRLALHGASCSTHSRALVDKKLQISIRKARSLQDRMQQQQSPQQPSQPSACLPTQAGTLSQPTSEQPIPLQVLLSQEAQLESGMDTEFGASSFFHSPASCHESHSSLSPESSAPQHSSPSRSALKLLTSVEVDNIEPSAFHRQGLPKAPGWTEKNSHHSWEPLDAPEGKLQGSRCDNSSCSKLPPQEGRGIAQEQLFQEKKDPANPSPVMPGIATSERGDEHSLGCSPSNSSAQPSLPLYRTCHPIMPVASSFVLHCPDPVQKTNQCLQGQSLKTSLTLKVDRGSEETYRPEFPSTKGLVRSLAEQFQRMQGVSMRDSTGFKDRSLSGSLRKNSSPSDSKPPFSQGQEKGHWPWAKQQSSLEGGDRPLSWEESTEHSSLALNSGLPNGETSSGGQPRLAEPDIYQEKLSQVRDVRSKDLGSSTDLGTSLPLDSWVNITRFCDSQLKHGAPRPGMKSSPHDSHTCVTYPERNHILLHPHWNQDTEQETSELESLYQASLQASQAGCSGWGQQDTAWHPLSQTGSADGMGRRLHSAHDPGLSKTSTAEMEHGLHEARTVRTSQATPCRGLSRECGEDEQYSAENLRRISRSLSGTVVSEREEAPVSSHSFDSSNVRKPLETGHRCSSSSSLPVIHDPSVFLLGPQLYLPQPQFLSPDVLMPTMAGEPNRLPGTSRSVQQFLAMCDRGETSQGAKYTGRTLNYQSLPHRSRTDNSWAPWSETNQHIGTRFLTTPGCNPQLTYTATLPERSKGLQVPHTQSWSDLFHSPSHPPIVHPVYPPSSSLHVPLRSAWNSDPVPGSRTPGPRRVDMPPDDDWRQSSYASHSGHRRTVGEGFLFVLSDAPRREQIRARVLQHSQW
Chain of USP46 (P62068 whole entry): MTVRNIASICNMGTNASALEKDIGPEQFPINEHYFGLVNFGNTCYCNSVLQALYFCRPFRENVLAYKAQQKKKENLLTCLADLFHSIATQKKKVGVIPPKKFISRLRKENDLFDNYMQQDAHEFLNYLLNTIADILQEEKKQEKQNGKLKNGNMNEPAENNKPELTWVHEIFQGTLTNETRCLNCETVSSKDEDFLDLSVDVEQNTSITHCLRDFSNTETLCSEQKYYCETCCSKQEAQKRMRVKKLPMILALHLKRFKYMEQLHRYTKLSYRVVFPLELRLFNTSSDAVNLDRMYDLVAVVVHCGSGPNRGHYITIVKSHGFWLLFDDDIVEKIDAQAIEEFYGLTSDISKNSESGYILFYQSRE

Cl.O=C(CCl)N1CCC(Cc2nccs2)C1 (stereo not drawn)
inactive: USP42 0.34 | USP46 0.105 | USP47 -0.538 | USP48 -0.286 | USP5 0.225 | USP54 0.476 | USP7 -0.334 | USP8 -0.208
